Among the data in PubChem BioAssay AID2132 (NMMLSC, 2009) are inhibition values, retold here.

A number with no mark means an inactive call. The source made the active and inactive calls.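 The calls were made as follows: active = inhibition above 20%; inactive = the rest.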 Peptide text beside a SMILES is read from it. * marks the point of attachment. Cbz = O=C(OCc1ccccc1)*

A short description of the assay: inhibition of 26S proteasome fluorogenic peptide cleavage, counter-screen for 26S proteasome disassembly project, biochemical, fluorogenic peptides, secondary (AID 2132). To be noted: yeast 26S proteasome, fluorogenic peptide cleavage rate; with Ac-nLPnLD-amc; at 100 µM; active compounds read high. (A counterscreen serves to expose hits that act by an unwanted route or on another target.)

As usually defined, the inhibition is the share of the control response that was lost under treatment. Turning to `CC(C)C[C@@H](C=O)NC(=O)[C@H](CC(C)C)NC(=O)[C@H](CC(C)C)NC(=O)OCc1ccccc1` (Cbz-Leu-Leu-Leu-aldehyde), the inhibition is 27% (active).

`CC(=O)N1C(=O)C(=C2C=C(C)OC(C)=C2)c2ccccc21`: the inhibition was 20%.
